Data taken from the antibiotic and cytotoxicity screens of Wong et al. (2023).
Among all 39,000 compounds or so, about 1,500 (3.8%) were called active. This excerpt belongs to a sample that is enriched for actives.

Test system: HSkMC (human skeletal muscle cells)
Experiment: cytotoxicity call (relative viability < 0.9)
Conditions: 10 µM

Compound | cytotoxicity call
O=C(C[C@H]1C=C[C@H](NC(=O)CN2CCOCC2)[C@@H](CO)O1)NC1CCCCC1 | inactive
CN1C(=O)COc2cc(N)ccc21 | inactive
COc1ccc(NC(=O)N(C)C[C@@H]2Oc3c(NS(C)(=O)=O)cccc3C(=O)N([C@@H](C)CO)C[C@H]2C)cc1 | inactive
C[C@@H]1CN([C@@H](C)CO)C(=O)c2cc(NC(=O)Nc3ccccc3)ccc2O[C@H]1CN(C)Cc1ccc(-c2ccccc2)cc1 | inactive
Clc1cccn2nnnc12 | inactive
CN1C(=O)c2cc(NC(=O)c3ccc(C(F)(F)F)cc3)ccc2OC[C@@H]2O[C@H](CC(=O)NC3Cc4ccccc4C3)CC[C@H]21 | inactive
C[C@H]1CCCCO[C@@H](CN(C)Cc2ccc(C(=O)O)cc2)[C@@H](C)CN([C@@H](C)CO)C(=O)c2cc(NC(=O)NC3CCCCC3)ccc2O1 | inactive
CC(C)NC(=O)Nc1ccc2c(c1)C(=O)N([C@H](C)CO)C[C@@H](C)[C@@H](CN(C)Cc1ccc(Oc3ccccc3)cc1)O2 | inactive
CN1C(=O)c2cc(NC(=O)c3ccc(C(F)(F)F)cc3)ccc2OC[C@@H]2O[C@@H](CC(=O)NC3Cc4ccccc4C3)CC[C@H]21 | active
CO[C@H]1CN(C)C(=O)c2ccc(NC(=O)CC(F)(F)F)cc2OC[C@H](C)N(C(=O)C2CCOCC2)C[C@H]1C | inactive
CC(C)NC(=O)N(C)C[C@@H]1Oc2c(NS(=O)(=O)c3cn(C)cn3)cccc2C(=O)N([C@@H](C)CO)C[C@@H]1C | inactive
C[C@H]1CN([C@@H](C)CO)C(=O)Cc2cc(NC(=O)Nc3ccc4c(c3)OCO4)ccc2O[C@H]1CN(C)Cc1ccc(C(F)(F)F)cc1 | inactive
C[C@H]1CN([C@@H](C)CO)C(=O)c2cc(NC(=O)Cc3cn(C)c4ccccc34)ccc2O[C@@H]1CN(C)Cc1ccc(C(=O)Nc2ccccc2N)cc1 | active
O=C(C[C@H]1CC[C@H]2[C@@H](COC[C@H](O)CN2C(=O)c2cccnc2)O1)NCc1ccc(-c2ccccc2)cc1 | inactive
O=C(C[C@@H]1C[C@H]2c3cc(NC(=O)C4CCOCC4)ccc3O[C@H]2[C@@H](CO)O1)NCc1cc(F)ccc1F | inactive
O=C(Nc1ccc(Cl)cc1C(=O)c1ccc(Cl)cc1)c1cc(Br)ccc1NS(=O)(=O)c1ccc(Cl)cc1 | inactive
Cc1noc(C)c1S(=O)(=O)Nc1ccc2c(c1)C(=O)N([C@H](C)CO)C[C@H](C)[C@@H](CN(C)C(=O)Nc1cccc3ccccc13)OCCCC[C@H](C)O2 | active

Compound | cytotoxicity call
Oc1cccc2ccccc12 | active
C[C@@H]1CN([C@@H](C)CO)C(=O)c2cc(NC(=O)Nc3cccc4ccccc34)ccc2O[C@@H](C)CCCCO[C@@H]1CN(C)Cc1ccc(C(=O)O)cc1 | inactive
CCCCCCCCNC[C@@H](O)[C@H](O)[C@@H](O)[C@@H](O)CO | inactive
CC(C)NC(=O)N(C)C[C@H]1Oc2ccc(NC(=O)Cn3cnnn3)cc2CC(=O)N([C@H](C)CO)C[C@@H]1C | inactive
C[C@H]1CN([C@@H](C)CO)C(=O)c2cccc(NC(=O)CCCCCC(=O)Nc3ccccc3N)c2O[C@@H]1CN(C)C(=O)Nc1ccccc1 | inactive
C[C@H]1CN([C@@H](C)CO)C(=O)c2cccc(NS(=O)(=O)c3ccc(Cl)cc3)c2O[C@@H]1CN(C)Cc1ccc(C(F)(F)F)cc1 | inactive
Nc1ccn([C@@H]2O[C@H](CO)[C@@H](O)[C@H]2O)c(=O)n1 | inactive
Cc1noc(C)c1S(=O)(=O)Nc1ccc2c(c1)C(=O)N([C@H](C)CO)C[C@@H](C)[C@H](CN(C)S(=O)(=O)c1cn(C)cn1)OCCCC[C@@H](C)O2 | inactive
C[C@H](CO)N1C[C@H](C)[C@H](CN(C)Cc2ccc(Cl)c(Cl)c2)Oc2ccc(NC(=O)Cc3ccccc3)cc2C1=O | inactive
C[C@H](CO)N1C[C@H](C)[C@@H](CN(C)CC2CC2)Oc2c(NC(=O)Nc3cccc4ccccc34)cccc2C1=O | inactive
C=CC[C@H](CC(=O)N(CCO)Cc1ccccc1)C(=O)NC[C@@H](OC(=O)[C@@H](CC=C)Cc1ccc(F)cc1)c1ccccc1 | inactive
COc1ccc(NC(=O)Nc2ccc3c(c2)C(=O)N([C@H](C)CO)C[C@@H](C)[C@@H](CN(C)Cc2ccc(Oc4ccccc4)cc2)O3)cc1 | inactive
O=S1(=O)CCC(O)CC1 | inactive
C=CCC[C@@H](Cc1ccc(F)cc1)C(=O)O[C@H](CNC(=O)[C@@H](CC=C)CC(=O)N[C@@H](CO)Cc1ccccc1)c1ccccc1 | inactive
Cc1noc(C)c1NC(=O)N(C)C[C@@H]1Oc2ccc(NC(=O)CCCN(C)C)cc2C(=O)N([C@@H](C)CO)C[C@H]1C | inactive
O=C(CCCCCCC(=O)N/N=C/c1cc(I)cc(I)c1O)NO | active
C[C@H](CO)N1C[C@H](C)[C@H](CN(C)Cc2ccc(-c3ccccc3)cc2)Oc2ccc(NS(=O)(=O)c3ccc(F)cc3)cc2CC1=O | active
